# Tgondii IFNg: blocks Toxoplasma gondii growth in the presence of IFN-gamma; activity change, negative = inhibition, % (no concentration beside the values); 69,000 tested, 3.8% active; Toxoplasma gondii growth in IFN-gamma-treated host cells; hits give low values; in the data active = activity change below about -70%, passing the limit was not always enough;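 also: host cells are HeLa cells infected with Toxoplasma gondii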
# * hit, by the source's call; i = inactive. Many of the other results were omitted from the sample, so hits are more common in it than they were.
SMILES,Tgondii IFNg
COc1cccc(S(=O)(=O)Nc2ccc3c(c2)C(=O)N(C)C[C@H](OC)[C@H](C)CN(Cc2ccccc2F)[C@@H](C)CO3)c1,-45
CCCNC(=O)N(C)C[C@@H]1Oc2cc(C#C[C@H](C)O)ccc2S(=O)(=O)N([C@@H](C)CO)C[C@H]1C,50
CCCc1ncc(-c2ccc(OCC)c(OCC)c2)[nH]1,-4
COc1ccc2c(c1)NC1(CCN(CCN3C(=O)c4ccccc4C3=O)CC1)c1cccn1-2,155
COc1cc2c(c(OC)c1OC)C(=O)CC2,73
COc1ccc(C(=O)c2ccc(C)cc2)c(O)c1,98
CCOc1nc(NC)nc(N(C#N)CN2C(=O)c3ccccc3C2=O)n1,64
CN1CCN(c2ccnc3ccccc23)CC1C(=O)O (stereo not given),4
CCCCCCCC(=O)O,12
CCOC(=O)c1ccc(NC(=O)CSc2nnc(CNc3ccc(F)cc3)o2)cc1,-100*
COC(=O)c1ccccc1-c1ccccc1C(=O)OC,-59
CCc1ccc(CNC(=O)c2nc(Nc3ccc(C)cc3)c3ccccc3n2)cc1,-55
COCC1(C(=O)N2CCCN(S(C)(=O)=O)CC2)CCC1,2
CCCn1nnnc1SCC(=O)N1C(C)CCCC1C (stereo not given),-76*
CCOc1ccc(CNC(=O)c2nc(Nc3ccc(CC)cc3)c3ccccc3n2)cc1,44
COc1ccc(S(=O)(=O)Nc2ccc3c(c2)C(=O)N([C@H](C)CO)C[C@@H](C)[C@@H](CN(C)S(=O)(=O)c2ccc(Cl)cc2)OCCCC[C@H](C)O3)cc1,-117*
Cc1nc(C)c(C(=O)Nc2ccc3c(c2)CN(Cc2ccccc2)C3)o1,0
COc1ccc2cc(Br)ccc2c1CC#N,-107*
COCCN1C2(CCN(C(=O)N3CCOCC3)C2)c2ccccc2S1(=O)=O (stereo not given),5
Cc1cc(C)cc(NC(=O)Cn2ncc3c(N4CCC(C)CC4)ncnc32)c1,99
O=C(CCC1CCCO1)Nc1ncc(Cc2cccc(C(F)(F)F)c2)s1 (stereo not given),-99*
CN1CC(c2cc(N(C)C)nc(C3CCN(S(=O)(=O)c4ccccc4)CC3)n2)CC1=O (stereo not given),16
Cc1nc(-c2cccc(F)c2)sc1CCNC(=O)c1ccccc1Br,20
O=C(Cn1ncc2c(N3CCN(c4ccccn4)CC3)ncnc21)Nc1ccccc1C(F)(F)F,30
CC(NC(=O)CN1CCCCCC1)c1ccccc1 (stereo not given),-50
SMILES,Tgondii IFNg
CC(C)Cc1cc(CNc2nc(-c3cccnc3)nc3c2CCNC3)no1,-36
Cc1occc1C(=O)N1CCn2cc(CNC(=O)c3cnn(C)c3)nc2C1,73
CN1CCCC2(CCN(C(=O)c3cnc(Nc4ccccc4)nc3)C2)C1=O (stereo not given),57
CC(=O)c1c[nH]c2ccc(C)cc2c1=O,13
Clc1ccccc1-c1nnc(Cc2cc(Br)sc2Br)o1,-90*
O=C(c1ccc2c(c1)CCC(=O)N2Cc1ccccc1)N1CCN(c2ccc(F)cc2)CC1,-108*
c1ccc(-c2cc3ncnc(N4CCSCC4)c3s2)cc1,-99*
CN(Cc1ncc[nH]1)c1nc(-c2cccnc2)nc2c1cnn2C,-6
Cc1cc(C)c2c(=O)n(Cc3nc(-c4ccccc4Cl)oc3C)c(=O)n(-c3ccccc3)c2n1,2
Cc1cc(-n2cnnc2)ncc1-c1ccc(C(C)N2CCCC2)cc1 (stereo not given),-5
CC(=O)N1CC2(CCN(C(=O)c3ccccc3-n3cccc3)CC2)CC1C(=O)O (stereo not given),10
Cc1[nH]c2ccccc2c1CCNC(=O)c1cccs1,29
Cc1cnn(Cc2nc(-c3ccc(NC(=O)c4ccc(C)c(F)c4)cc3)oc2C)c1,-13
Cc1ccc(Nc2nc(-c3nnc(-c4ccc(F)cc4)o3)nc3ccccc23)cc1,3
CN1CCC2(CCN(C(=O)c3cc(C(F)(F)F)[nH]n3)CC2)C1,-2
O=C(Nc1nccs1)c1cccc(C2CCCN(C(=O)C3CCCCC3)C2)n1 (stereo not given),-16
S=C(Nc1ccc(Oc2ccc(Cl)cc2)cc1)Nc1cccc(Cl)c1Cl,-32
C[C@H]1CN([C@@H](C)CO)C(=O)Cc2cc(NC(=O)C3CCCCC3)ccc2O[C@@H]1CN(C)Cc1ccc(Cl)c(Cl)c1,-40
COc1cc(C(=O)N2CCC3(CC2)Nc2ccc(C)c(C)c2-n2cccc23)cc(OC)c1OC,21
C#CC1(OCC(O)CN2CCN(c3ccccc3OC)CC2)CCCCC1 (stereo not given),18
Cc1onc(C(=O)N2CCCC2Cc2c(C(N)=O)sc3ccccc23)c1Cn1cccn1 (stereo not given),11
O=c1c2ccccc2n(Cc2ccc(F)cc2)c2ccccc12,-81*
CCC/C=C/c1ncccc1NC(=O)C1CC1,-12
CC(C)c1ccc(NS(=O)(=O)c2cc3c4c(c2)CCN4C(=O)CC3)cc1,-77*
O=C(Nc1ccccc1)c1cc2n(n1)CCN(C(=O)CCN1CCCCO1)C2,4
SMILES,Tgondii IFNg
COc1ccc(CN2CC[C@@H]3CO[C@H](CNC(=O)C4CC4)[C@@H]3C2)cc1,3
CN(C)CC1(O)CCCN(C(=O)C2=Cc3ccccc3OC=C2)CC1 (stereo not given),98
CCOc1ccc(-c2nc(CN3CCN(C(=O)Nc4ccc(Cl)cc4)CC3)c(C)o2)cc1,-37
CC1(C)C(=O)NC2=C1C(=O)C(=O)c1ccccc12,-82*
O=C(Nc1cnc2n1CCCC2)c1cc(-c2ccccc2)on1,15
Cn1nc(CNC(=O)C2CCCN(C(N)=O)C2)c2c(Cl)cccc21 (stereo not given),-2
CC(C)Oc1ccc(NC(=O)c2nc3c(n2C(C)C)CCN(C(=O)c2ccccc2)C3)cc1,-89*
CC1CCCN(C(=O)c2nc(-c3ccc(Cl)cc3)n3c2CCCCC3)C1 (stereo not given),-97*
O=c1[nH]c(SCc2c(Cl)cccc2Cl)nc2ccnn12,68
Fc1ccccc1CNc1nc(-c2nnc(-c3ccccc3)o2)nc2ccccc12,-76*
Cc1nn(S(=O)(=O)c2ccccc2)c(C)c1Cc1csc2ccc(Cl)cc12,-89*
CNC(=O)[C@H]1C[C@@H]2CN(CC3CCOCC3)C[C@@H]2N1C(C)=O,2
Cc1nn(Cc2nc(N3CCCC3)nc3c2CCCC3)c(C)c1Cl,-13
c1csc(-c2nnc(Cc3ccncc3)c3ccccc23)c1,-91*
Cc1ncc(-c2ccncc2C)c(C2CCC(CNC(=O)c3oc(C)nc3C)CC2)n1 (stereo not given),-32
Cc1c(CNC(=O)Nc2ccccc2)sc2ccccc12,-79*
CCN(CC)CCn1cc(-c2cccc(O)c2)nn1,0
COc1cc(-c2cccc(NC(C)=O)c2)cc(OC)c1OC,11
COc1ccc(CNc2nc(SCc3ccc(Cl)cc3)nc3ccccc23)cc1,-61
COC(=O)c1c(NCc2ccc(OC)cc2)c2cccc(Cl)c2[nH]c1=O,-29
Cc1nc(-c2ccc(F)cc2)sc1CCNC(=O)c1ccc(Cl)cc1,-58
Cc1sc(NC(=O)CSc2nc3cc4c(cc3cc2C#N)OCCO4)c(C#N)c1C,198
Cc1ccc2cc(CN3CCN(Cc4cccc(F)c4)CC3)c(=O)[nH]c2c1,4
COc1ccc(NC(=O)N2CCC3(CC2)Nc2cccnc2NC3=NC2CCCC2)c(C)c1,12
Cc1ccc(S(=O)(=O)N(C)C[C@H]2Oc3cc(C#CC4CCCC4)ccc3S(=O)(=O)N([C@H](C)CO)C[C@H]2C)cc1,-64
COc1ccc(S(=O)(=O)CC(=O)O)cc1,1
Cc1nn(-c2ccccc2)nc1C(=O)Nc1ccc2c(c1)OCCO2,7

# Assay outcomes (PubChem)
